LASV entry inh: Lassa virus entry inhibition; 1.2% of 300,000 active; Lassa virus pseudotype entry inhibition, cell reporter; AID 540256; Potency, µM (series often up to 37.9 µM), without a hit: at the highest dose activity change, negative = inhibition, hits mostly inhibitors; calls by dose curve; tested in HEK293 cells; also: potency is read from the fitted curve at half-maximal effect; nearly all actives have a fitted effect of over 50% in size
FMDV inh: antivirals against foot and mouth disease virus; Potency, µM (highest dose often 57.9 µM), for inactives: at the top dose activity change, negative = inhibition, usual class: inhibitors; 1.2% of 410,000 active; FMDV antiviral cell-based qHTS; calls by dose curve; tested in HEK293T cells; also: read-out not given here; potency is read from the fitted curve at half-maximal effect; nearly all actives have a fitted effect of over 45% in size
Marburg entry inh: Marburg virus entry inhibition; Marburg virus pseudotyped entry inhibition, cell reporter; AID 540276; Potency, µM (titrated, usually from 37.8 µM), for inactives: at the highest dose activity change, negative = inhibition, actives largely listed as inhibitors; 1.8% of 300,000 active; calls by dose curve; tested in HEK293 cells; also: potency is read from the fitted curve at half-maximal effect
HCMV antiviral: inhibitors of human cytomegalovirus | AID 1259415 | HFF cells, HCMV-luciferase reporter, 72 h; stronger effect = lower value | activity change, negative = inhibition, % at 57.5 µM | 4.5% of 410,000 active; in the data active = activity change below about -60%; inconclusive = no clear call, values can overlap the other calls; inactive = above about -39%
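Steps: HFFs plated, 16 h 37C; compounds added; HCMV-luciferase added to MOI 1 PFU/cell; 72 h 37C; OneGlo reagent, 5 min room temperature; luminescence read, normalized to controls.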
* = called active by the depositor; ? = inconclusive; / = no result shown; ! = a repeat was not active; [ ] = another dose, or the depositor's remark. Compounds with a hit are over-represented: about 6.2% of the library has one in this group of screens. % is scaled to controls: 0 for no effect and ±100 for the full control effect.

SMILES	LASV entry inh	FMDV inh	Marburg entry inh	HCMV antiviral
CC(=O)N1C(=O)NC(C)=C(C#N)C1c1ccccc1 (configuration not stated)	/	/	-10%[14.2 µM]	/
CCN(Cc1ccccc1)C(=O)C1CCN(S(=O)(=O)c2ccc3c(c2)CCCN3C(C)=O)CC1	3%[46.1 µM]	?	/	-39
Cc1cc(NC(=O)CN2C(=O)/C(=C/c3cccc(Br)c3)SC2=S)no1	15%[46.1 µM]	-7%	0%[46.1 µM]	20
O=C1c2ccccc2NC(c2cc(Cl)cc(Cl)c2O)N1CCc1ccccn1 (configuration not stated)	/	/	/	92
COc1cc(Nc2nc3ccccc3nc2NS(=O)(=O)c2ccc([N+](=O)[O-])cc2)cc(OC)c1OC	?	-33%	19%[46.1 µM]	-74*
COc1ccccc1Cc1c(-c2ccco2)nc2c(C)cc(Br)cn12	/	14µM*	/	/
CC(C)N1CC=C(c2c[nH]c3ccccc23)CC1	?	?	7%	-67*
O=C(O)CSCC(=O)Nc1ccc(C2CCCCC2)cc1	?	1.1µM*	?	-92*
Cc1cc(N2CCN(C)CC2)nc2ccc(NC(=O)Nc3ccc(F)cc3F)cc12	?	35%	/	?
Cc1ccccc1C1(CC(=O)N2CC3CC4CC(C3)CC2C4)CC(=O)N(Cc2cccnc2)C1=O (configuration not stated)	/	7%	/	/
O=C(Nc1ccc(Oc2cccnc2)cc1)c1ccccc1Cl	0%[46.1 µM]	13%	-1%[46.1 µM]	?
COc1ccc(NC(=O)c2ncn(-c3ccccc3)n2)cc1Cl	0%[46.1 µM]	13%	?	72
Cc1cc(C(=O)Nc2nc(C)c(C(=O)N(C)C)s2)ccc1[N+](=O)[O-]	10µM*	-41%	?	-36
COc1ccc(C(=O)NC2=NCCS2)cc1	29%[46.1 µM]	6%	?	104
CC[n+]1c(/C=C/c2ccc(N(C)C)cc2)ccc2ccccc21	9.2µM*	6.3µM*	1.6µM*	/
COc1cccc2cc(-c3nc(-c4ccc(Cl)cc4)cs3)c(=O)oc12	?	-17%	/	-2
CC[C@@]1(O)C(=O)OCc2c1cc1n(c2=O)Cc2cc3cc(O)ccc3nc2-1	/	0%	/	/
C[C@H]1[C@H](O)[C@@H](N=[N+]=[N-])CCO[C@H]1c1ccccc1	/	/	-12%[14.2 µM]	/
COc1ccc(CNc2ncnc3ccc(-c4ccc(C(=O)N(C)C)cc4)cc23)c(OC)c1	/	4%	/	/
CCOC(=O)/C=C/C(=O)Nc1ccccc1-c1ccccc1NC(=O)/C=C/C(=O)OCC	13µM*	?	?	-98*
CCN(CC)c1ccc2c(C)c(-c3ccc(N)cc3)c(=O)oc2c1	10µM*	0%	?	?
O=C(CN1c2ccccc2S(=O)(=O)c2ccccc21)Nc1ccccc1Cl	?	-10%	/	20
CN(C)c1ccc(/C=C2\CCC/C(=C\c3ccccc3)C2=O)cc1	?	10%	-18%	33
CC/C(=C\c1oc2cc3ccccc3cc2[n+]1CC)Nc1ccccc1	?	22µM*	-12%[14.2 µM]	?
Cc1csc(NC(=O)c2ccc(N3CCCC3=O)cc2)n1	?	-78%	1.6µM*	-40
SMILES	LASV entry inh	FMDV inh	Marburg entry inh	HCMV antiviral
O=C(CN1CCCCC1)N1c2ccccc2CCc2ccccc21	0%	?	?	-14
CC1CCC(C(C)C)C(OC(=O)Cn2c(-c3ccc(Br)cc3)[n+](C)c3ccccc32)C1 (configuration not stated)	?	?	?	-99*
NS(=O)(=O)c1ccc(N/N=C/c2cn(-c3ccccc3)nc2-c2ccccc2)c([N+](=O)[O-])c1	/	-29%	/	-81*
COc1ccc(C(C)n2c(C)c3c(C)nnc(C)c3c2C)cc1 (configuration not stated)	14%[46.1 µM]	0%	?	-81*!
O=C(c1ccco1)N1CCN(C(=S)Nc2cccc([N+](=O)[O-])c2)CC1	?	?	?	-69*
CC1(C)CC(N=c2cc(-c3ccccc3)oc3ccc(Cl)cc23)CC(C)(C)N1	?	6%	?	-99*
Cc1nc(-c2ccc(NC(=O)C(C)(C)C)cc2)c(-c2ccccc2)o1	-23%	-24%	?	-27
O=C(C1CCC(CNc2nc(=S)[nH]c3ccccc23)CC1)N1CCN(c2ccc(F)cc2)CC1 (configuration not stated)	?	18µM*	?	-28
OC1CCN(Cc2ccc3c(c2)CN(C/C=C/c2ccco2)CCO3)CC1	/	-6%	/	/
COCCn1c(=N)c(C(=O)NCCc2ccc(OC)cc2)cc2c(=O)n3cccc(C)c3nc21	-13%	?	-10%	29
O=C(N/N=C/c1cc([N+](=O)[O-])ccc1O)c1ccc(COc2ccc3c(c2)CCC3)o1	?	?	?	-96*
COc1ccccc1/C=C1\SC(=S)N(CCC(=O)N2CCCCC2CCO)C1=O (configuration not stated)	-12%[46.1 µM]	0%	?	-77*
CCCCCCCCCCOC(=O)Cn1c(COc2ccccc2)[n+](C)c2ccccc21	/	35µM*	/	-40
CC1CCN(S(=O)(=O)c2ccc3c(c2)N(CC(=O)NCC(C)c2ccccc2)C(=O)CO3)CC1 (configuration not stated)	-15%[46.1 µM]	-2%	-13%[46.1 µM]	-7
CC(C)CC(=O)N1CCN(S(=O)(=O)c2ccc3ccccc3c2)CC1	-26%	?	-20%	-88*
COc1cccc(NS(=O)(=O)c2cc3c(cc2C)N(C)CCO3)c1	/	55%	/	-8
COc1cc2ncnc(Nc3cccc(Cl)c3)c2cc1OC	?	-12%	?	/
O=C(c1ccc(F)cc1)C(CN1CCOCC1)c1ccccc1 (configuration not stated)	?	8.9µM*	?	-77*
COc1ccc(Cl)cc1C(=O)NNC(=O)CSc1nncn1C	14%[46.1 µM]	41%	16%[46.1 µM]	-91*
CC1NC(=O)NC1CCCCCC(=O)Nc1ccc(F)cc1 (configuration not stated)	1%	-3%	?	23
Cc1c(C(=O)Nc2ccc3oc(-c4cccnc4)nc3c2)oc2ccccc12	18µM*	-13%	-19%	-67*
Cc1cc(N2CCN(C(=O)c3ccoc3)CC2)n2nc(-c3ccccc3)cc2n1	/	?	/	-8
O=C(NCCc1ccccc1)c1ccc(Cl)c(S(=O)(=O)N2CCCC2)c1	/	-7%	/	/
COc1cc(C(=O)NC(=S)NNC(=O)c2ccc3c(c2)OCO3)cc(OC)c1OC	?	3%	-29%[46.1 µM]	27
CCOC(=O)c1cccc(NC(=O)c2nn(-c3ccc(OC)cc3)c(=O)c3c2c2ccccc2n3C)c1	?	-14%	-3%[46.1 µM]	18
SMILES	LASV entry inh	FMDV inh	Marburg entry inh	HCMV antiviral
CCc1nc2c(OCc3ccccc3)cccn2c1N(C)C(=O)COc1ccccc1	/	-23%	/	-15
Cn1c2c(c(=O)n(C)c1=O)C(C(F)(F)F)(C(F)(F)F)N=C(c1ccc(Cl)cc1)N2	2.8µM*	2.2µM*	1µM*	/
CCc1noc(C)c1C(=O)N1CCOc2ccc(CN3CCCC(C(=O)c4cccnc4)C3)cc2C1 (configuration not stated)	/	-6%	/	/
O=C(COC(=O)c1c[nH]c2ccccc12)Nc1ccccc1	8%	-7%	-14%	-7
CCN1CCN(CC(=O)N2N=C(c3cccs3)CC2c2ccc(OC)c(OC)c2)C(=O)C1=O (configuration not stated)	3%	-2%	7%[46.1 µM]	-20
Cc1ccc(-n2c(=O)c3oc4ccccc4c3n(CC(=O)Nc3ccccc3)c2=O)cc1C	?	7%	/	-67*
Fc1cccc(-c2cc3cnc(Nc4ccc(C(F)(F)F)cc4)cc3[nH]2)c1	/	/	/	-7
